What was measured:
Assay in all cases: log2 ratio of Biotin-Ahx-Ub-VS probe labelling (fragment/DMSO); higher = less target engagement (more negative = stronger competition), active = hit call of the paper (q ≤ 0.05, log2 ratio ≤ -1)
Conditions in all cases: compound concentration: 200 uM; treatment time: 3 h
OTUD6B = molecular target: T1, OTUD6B (UniProt Q8N6M0)
T1 sequence (whole entry): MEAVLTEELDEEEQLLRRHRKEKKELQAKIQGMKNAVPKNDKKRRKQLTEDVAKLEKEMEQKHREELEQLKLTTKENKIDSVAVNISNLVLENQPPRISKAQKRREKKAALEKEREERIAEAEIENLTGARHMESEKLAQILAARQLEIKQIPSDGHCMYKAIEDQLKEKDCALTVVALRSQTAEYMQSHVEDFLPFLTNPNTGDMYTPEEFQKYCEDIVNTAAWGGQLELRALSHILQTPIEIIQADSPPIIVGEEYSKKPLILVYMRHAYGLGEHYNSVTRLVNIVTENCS
Procedure, shortened: (§1)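 The table lists average log2 ratios of fragment over vehicle, from an unpaired t-test on global-median-normalised Spectronaut label-free quantities. Proteins with ≥2 unique peptides were used. Samples were HEK293T lysate (495 µg) treated in triplicate with fragment at 200 µM or vehicle for 3 h, then with Biotin-Ahx-Ub-VS (0.5 µM final) for 1 h, with labelled DUBs NeutrAvidin-enriched and run by diaPASEF LC-MS/MS.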

OTUD7B = molecular target: T2, OTUD7B (UniProt Q6GQQ9)
T2 sequence (whole entry): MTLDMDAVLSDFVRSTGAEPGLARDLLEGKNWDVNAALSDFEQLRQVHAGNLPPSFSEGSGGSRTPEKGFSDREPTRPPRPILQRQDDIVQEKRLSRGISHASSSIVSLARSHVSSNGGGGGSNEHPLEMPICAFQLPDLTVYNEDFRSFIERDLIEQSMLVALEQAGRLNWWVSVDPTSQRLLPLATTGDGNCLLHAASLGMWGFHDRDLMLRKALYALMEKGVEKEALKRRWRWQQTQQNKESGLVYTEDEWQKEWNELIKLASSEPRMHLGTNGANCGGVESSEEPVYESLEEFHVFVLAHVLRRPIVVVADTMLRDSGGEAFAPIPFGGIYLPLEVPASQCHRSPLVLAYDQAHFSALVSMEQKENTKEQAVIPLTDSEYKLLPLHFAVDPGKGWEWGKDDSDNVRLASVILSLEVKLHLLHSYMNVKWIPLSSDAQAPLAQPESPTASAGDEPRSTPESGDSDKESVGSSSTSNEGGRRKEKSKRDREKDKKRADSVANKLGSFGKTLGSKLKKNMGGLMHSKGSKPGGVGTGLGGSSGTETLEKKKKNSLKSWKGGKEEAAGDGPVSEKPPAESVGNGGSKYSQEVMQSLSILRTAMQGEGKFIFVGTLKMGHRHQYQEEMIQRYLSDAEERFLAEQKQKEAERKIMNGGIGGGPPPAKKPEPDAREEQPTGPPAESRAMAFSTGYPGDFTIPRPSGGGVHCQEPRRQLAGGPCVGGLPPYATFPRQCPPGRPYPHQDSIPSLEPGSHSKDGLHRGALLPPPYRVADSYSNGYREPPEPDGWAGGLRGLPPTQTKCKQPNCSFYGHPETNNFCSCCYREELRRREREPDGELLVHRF
Procedure, shortened: as §1

PRPF8 = PRPF8 (UniProt Q6P2Q9)
Procedure, shortened: as §1

PSMD7 = molecular target: T3, PSMD7 (UniProt P51665)
T3 sequence (whole entry): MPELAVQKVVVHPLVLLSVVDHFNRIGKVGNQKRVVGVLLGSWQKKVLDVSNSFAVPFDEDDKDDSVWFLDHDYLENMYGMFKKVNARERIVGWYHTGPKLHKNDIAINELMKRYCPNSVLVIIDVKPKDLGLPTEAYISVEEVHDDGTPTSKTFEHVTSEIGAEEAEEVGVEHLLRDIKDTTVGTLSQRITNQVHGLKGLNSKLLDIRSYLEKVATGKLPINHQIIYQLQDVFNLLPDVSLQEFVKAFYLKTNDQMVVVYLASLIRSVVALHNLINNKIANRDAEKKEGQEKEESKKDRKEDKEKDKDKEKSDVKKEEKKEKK
Procedure, shortened: as §1

UCHL1 = UCHL1 (UniProt P09936)
Chain of UCHL1 (P09936 whole entry, looked up): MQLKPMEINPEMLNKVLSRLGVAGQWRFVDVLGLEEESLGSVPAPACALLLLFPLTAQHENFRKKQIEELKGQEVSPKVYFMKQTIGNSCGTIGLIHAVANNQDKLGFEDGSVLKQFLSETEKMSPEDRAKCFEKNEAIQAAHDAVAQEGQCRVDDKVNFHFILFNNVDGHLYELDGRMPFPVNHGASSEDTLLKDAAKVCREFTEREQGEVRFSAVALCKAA
Procedure, shortened: as §1

UCHL3 = molecular target: T4, UCHL3 (UniProt P15374)
T4 sequence (whole entry): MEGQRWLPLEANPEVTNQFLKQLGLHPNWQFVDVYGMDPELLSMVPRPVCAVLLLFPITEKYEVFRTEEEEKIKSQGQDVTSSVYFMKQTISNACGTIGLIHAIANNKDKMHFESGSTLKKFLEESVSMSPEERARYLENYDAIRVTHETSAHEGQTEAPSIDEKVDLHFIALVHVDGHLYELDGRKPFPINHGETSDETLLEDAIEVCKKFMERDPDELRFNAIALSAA
Procedure, shortened: as §1

UCHL5 = molecular target: T5, UCHL5 (UniProt Q9Y5K5)
T5 sequence (whole entry): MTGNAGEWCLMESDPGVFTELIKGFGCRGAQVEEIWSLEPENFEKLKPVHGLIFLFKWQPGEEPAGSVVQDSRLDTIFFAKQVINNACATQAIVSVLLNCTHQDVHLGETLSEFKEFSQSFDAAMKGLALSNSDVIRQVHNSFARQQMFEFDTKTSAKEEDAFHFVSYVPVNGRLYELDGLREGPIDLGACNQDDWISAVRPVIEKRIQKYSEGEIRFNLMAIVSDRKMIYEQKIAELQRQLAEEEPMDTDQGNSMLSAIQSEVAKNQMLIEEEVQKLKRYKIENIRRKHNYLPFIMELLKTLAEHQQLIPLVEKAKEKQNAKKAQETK
Procedure, shortened: as §1

USP10 = USP10 (UniProt Q14694)
Chain of USP10 (Q14694 whole entry): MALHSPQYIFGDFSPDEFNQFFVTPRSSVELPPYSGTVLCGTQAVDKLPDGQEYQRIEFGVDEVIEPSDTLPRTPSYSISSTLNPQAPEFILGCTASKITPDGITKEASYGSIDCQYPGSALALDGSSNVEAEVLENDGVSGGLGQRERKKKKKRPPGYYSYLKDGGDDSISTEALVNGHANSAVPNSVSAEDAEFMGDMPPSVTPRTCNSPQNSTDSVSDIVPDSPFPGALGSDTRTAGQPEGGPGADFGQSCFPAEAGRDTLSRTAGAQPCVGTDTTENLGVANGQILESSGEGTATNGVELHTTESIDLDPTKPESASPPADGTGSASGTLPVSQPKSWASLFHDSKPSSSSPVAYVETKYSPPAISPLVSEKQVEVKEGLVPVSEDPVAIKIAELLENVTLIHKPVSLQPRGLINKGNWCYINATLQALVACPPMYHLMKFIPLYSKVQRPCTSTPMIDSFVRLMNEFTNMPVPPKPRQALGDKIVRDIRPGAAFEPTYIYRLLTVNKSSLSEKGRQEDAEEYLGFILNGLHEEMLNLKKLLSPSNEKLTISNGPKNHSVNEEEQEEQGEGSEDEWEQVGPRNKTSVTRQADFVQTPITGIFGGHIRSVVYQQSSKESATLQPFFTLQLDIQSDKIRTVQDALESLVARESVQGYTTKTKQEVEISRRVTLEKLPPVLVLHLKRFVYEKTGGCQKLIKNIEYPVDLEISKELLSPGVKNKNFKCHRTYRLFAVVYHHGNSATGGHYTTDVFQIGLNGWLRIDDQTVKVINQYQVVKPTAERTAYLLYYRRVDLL
Procedure, shortened: as §1

USP15 = molecular target: T6, USP15 (UniProt Q9Y4E8)
T6 sequence (whole entry): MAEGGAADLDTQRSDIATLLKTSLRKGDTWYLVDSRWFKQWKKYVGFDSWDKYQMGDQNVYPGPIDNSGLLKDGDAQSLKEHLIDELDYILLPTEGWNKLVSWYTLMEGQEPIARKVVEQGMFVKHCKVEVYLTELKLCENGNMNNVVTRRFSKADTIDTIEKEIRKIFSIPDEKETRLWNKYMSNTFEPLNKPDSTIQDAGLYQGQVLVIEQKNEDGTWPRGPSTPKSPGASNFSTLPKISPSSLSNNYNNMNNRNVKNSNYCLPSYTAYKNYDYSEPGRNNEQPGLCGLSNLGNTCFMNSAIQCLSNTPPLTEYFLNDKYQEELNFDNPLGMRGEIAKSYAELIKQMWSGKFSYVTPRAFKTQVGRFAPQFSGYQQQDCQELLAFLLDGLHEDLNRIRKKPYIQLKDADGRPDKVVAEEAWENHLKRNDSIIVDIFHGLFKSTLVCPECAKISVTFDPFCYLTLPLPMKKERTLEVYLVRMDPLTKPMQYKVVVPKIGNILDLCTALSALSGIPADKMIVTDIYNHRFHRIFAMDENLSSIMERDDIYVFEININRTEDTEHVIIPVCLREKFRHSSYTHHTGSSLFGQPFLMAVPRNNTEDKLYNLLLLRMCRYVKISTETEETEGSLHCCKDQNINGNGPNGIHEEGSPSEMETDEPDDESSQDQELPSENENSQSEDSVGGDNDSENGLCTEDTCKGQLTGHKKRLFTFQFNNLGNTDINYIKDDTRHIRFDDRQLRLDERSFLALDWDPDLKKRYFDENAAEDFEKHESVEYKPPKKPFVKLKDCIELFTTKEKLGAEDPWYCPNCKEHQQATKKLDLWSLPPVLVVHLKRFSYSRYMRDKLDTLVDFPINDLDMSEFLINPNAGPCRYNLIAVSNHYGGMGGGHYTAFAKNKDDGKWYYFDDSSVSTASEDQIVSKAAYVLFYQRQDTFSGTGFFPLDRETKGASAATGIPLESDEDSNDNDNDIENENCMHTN
Procedure, shortened: as §1

USP16 = USP16 (UniProt Q9Y5T5)
Chain of USP16 (Q9Y5T5 whole entry, looked up): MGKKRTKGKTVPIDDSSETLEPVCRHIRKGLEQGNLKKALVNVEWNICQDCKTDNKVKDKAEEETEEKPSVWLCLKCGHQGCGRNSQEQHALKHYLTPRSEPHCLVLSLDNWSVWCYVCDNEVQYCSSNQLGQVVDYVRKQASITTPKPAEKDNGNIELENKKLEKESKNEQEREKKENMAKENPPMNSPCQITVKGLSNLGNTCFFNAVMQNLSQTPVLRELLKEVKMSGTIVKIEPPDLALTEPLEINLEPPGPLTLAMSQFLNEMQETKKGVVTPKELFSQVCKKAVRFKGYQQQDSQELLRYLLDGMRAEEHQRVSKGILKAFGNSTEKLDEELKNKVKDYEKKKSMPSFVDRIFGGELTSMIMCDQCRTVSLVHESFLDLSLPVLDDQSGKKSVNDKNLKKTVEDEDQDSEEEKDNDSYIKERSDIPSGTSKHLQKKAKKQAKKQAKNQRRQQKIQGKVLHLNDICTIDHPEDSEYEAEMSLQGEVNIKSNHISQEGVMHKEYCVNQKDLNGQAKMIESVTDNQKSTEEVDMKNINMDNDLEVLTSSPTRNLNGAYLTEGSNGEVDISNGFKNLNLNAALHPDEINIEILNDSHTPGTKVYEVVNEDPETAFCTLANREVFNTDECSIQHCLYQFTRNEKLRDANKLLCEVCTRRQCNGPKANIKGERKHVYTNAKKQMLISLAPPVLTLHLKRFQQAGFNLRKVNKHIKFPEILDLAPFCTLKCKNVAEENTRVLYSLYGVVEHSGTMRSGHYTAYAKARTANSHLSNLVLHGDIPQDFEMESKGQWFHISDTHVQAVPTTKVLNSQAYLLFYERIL
Procedure, shortened: as §1

Measured: log2 ratio of Biotin-Ahx-Ub-VS probe labelling

Cl.O=C(CCl)N1CCC(n2nc3ccccc3n2)CC1
inactive: OTUD6B -0.35 | OTUD7B -0.287 | PRPF8 0.224 | PSMD7 -0.494 | UCHL1 -0.9 | UCHL3 -0.23 | UCHL5 -0.457 | USP10 -0.135 | USP15 -0.702 | USP16 -0.441

From the supplement of paper PMC11732987, “Enantioselective OTUD7B fragment discovery through chemoproteomics screening and high-throughput optimisation” (Communications Chemistry, 2025)
